Assay outcomes (PubChem)
This is a sample that favours compounds with a hit; in the whole collection about 2.2% have one here.
sPLA2-III inh: human group III sPLA2 inhibitors, primary screen, biochemical, QFRET, BODIPY PC-A2 liposome substrate. QFRET BODIPY PC-A2 liposome hydrolysis, fluorescence. 0.56% of 370,000 active. Group 3 secretory phospholipase A2 (Homo sapiens), Q9NZ20. inhibition, % at 12.2 µM. AID 743126, 2013;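 active = inhibition above mean plus 3 SD of compounds lying within the high and low control bounds, cut at about 19% in these data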;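 note: 0% = median of test compound wells and 100% = no enzyme DMSO wells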
OPRM1-OPRD1 ag: agonists of OPRM1-OPRD1 heterodimerization, primary screen, cell-based, luminescence; Mu-type opioid receptor (Homo sapiens) + Delta-type opioid receptor (Homo sapiens), …; cells; activation, % at 9.3 µM; 0.3% of 340,000 active;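 note: 0% = vehicle-treated cells and 100% = reference agonist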
HTR5A ag ctr: HTR5A agonists in luminescence cell assay, primary screen, counter-screen for OPRM1-OPRD1 heterodimer agonist project, full-deck HTS. 5-hydroxytryptamine receptor 5A (Homo sapiens), P47898. cell-based. activation, % at 9.3 µM. 0.61% of 340,000 active. AID 504692, 2011; in the data active = activation mostly above about 9.5%, no sharp cut-off; inactive = mostly below about 7.6%;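 note: 0% = cells with vehicle only and 100% = reference agonist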
OPRM1-OPRD1 inv: inverse agonists of MOR-DOR heterodimerization, primary screen, cell-based, luminescence; inhibition, % at 9.3 µM; AID 504357, 2011; Mu-type opioid receptor (Homo sapiens) + Delta-type opioid receptor (Homo sapiens), …; 0.21% of 340,000 active; cell-based MOR-DOR heterodimer luminescence, inverse agonism; in the data active = inhibition above about 22%, passing the limit was not always enough;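 note: 0% = cells with DMSO and 100% = wells without cells with DMSO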
HTR5A inv ag: HTR5A inverse agonists in luminescence cell assay, primary screen, counter-screen for OPRM1-OPRD1 heterodimer inverse agonist project, full-deck HTS; inhibition, % at 9.3 µM; 5-hydroxytryptamine receptor 5A (Homo sapiens), P47898; HTR5A cell line, inverse agonism; 0.083% of 340,000 active; AID 504634, 2011; in the data active = inhibition mostly above about 23%, no sharp cut-off; inactive = mostly below about 18%;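 note: 0% = cells with DMSO and 100% = no-cell wells with DMSO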
m5-HT2A agonist: mouse Htr2a agonists via beta-arrestin recruitment, primary screen, cell-based, luminescence; 0.66% of 360,000 active; 5-hydroxytryptamine receptor 2A (Mus musculus), P35363; CHO-K1 mHTR2A beta-arrestin complementation; percent of 30 µM serotonin response; AID 624169, 2012; activation, % at 7.6 µM;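 active = activation above a run cutoff, the mean activation of all tested compounds plus 3 SD, cut at about 14% in these data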;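 note: 0% = plate median of compound wells and 100% = 30 µM serotonin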
OPRM1-D1 ag cf: agonists of MOR-DOR heterodimerization, confirmation, cell-based, luminescence; shares compounds with OPRM1-OPRD1 ag; cells, luminescence complementation; activation, % at 9.3 µM; 45% of 830 active; AID 504904, 2011;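 note: 0% = vehicle-treated cells and 100% = reference agonist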
HTR5A ag ctr2: HTR5A agonists in cells, counter-screen for OPRM1-OPRD1 heterodimer agonist project, cell-based, luminescence. 8% of 830 active. activation, % at 9.3 µM. shares compounds with OPRM1-OPRD1 ag. HTR5A agonist counterscreen; in the data active = activation above about 17%;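 note: 0% = vehicle-treated cells and 100% = reference agonist response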
* marks the source's active call; other numbers are inactive results; i = inactive; · = no result given. Cut-off read from the data, not from the text of the source, unless noted: active = activation above about 18%; inactive = the rest.

SMILES	sPLA2-III inh	OPRM1-OPRD1 ag	HTR5A ag ctr	OPRM1-OPRD1 inv	HTR5A inv ag	m5-HT2A agonist	OPRM1-D1 ag cf	HTR5A ag ctr2
CCN(CC)C(=O)CC[C@@H]1CC[C@]2(CCCN(S(=O)(=O)c3ccccc3)C2)O1	3	·	·	·	·	·	·	·
COc1ccccc1N1CCN(C(=O)c2ccc(Cl)c(S(=O)(=O)NCc3ccco3)c2)CC1	-11	-1	4	6	-41	0	·	·
COC(=O)c1[nH]c2ccc(F)cc2c1NC(=O)Nc1ccc(OC)cc1	6	23*	-3	-96	8	13	-3	0
FC(F)(F)c1ccc(Cn2ccc3ccc(-c4ccc5ccn(Cc6ccc(C(F)(F)F)cc6)c5c4)cc32)cc1	2	·	·	·	·	·	·	·
O=C(c1ccco1)N1CCN(C(=O)c2ccco2)CC1	9	·	·	·	·	11	·	·
Fc1ccc(-c2cc(-c3nnc4sc(-c5cccs5)nn34)[nH]n2)cc1	-15	·	·	·	·	·	·	·
COc1ccc(-c2nnc(NC(=O)CS(=O)(=O)c3ccc(F)cc3)o2)c(OC)c1	1	-3	-1	14	9	0	·	·
CC(NCCC1(Cc2ccccc2Cl)CCOC(C)(C)C1)c1cccs1 (stereo unspecified)	-6	45*	-2	-227	-13	3	6	2
O=C(Nc1ccc2c(c1)C(=O)N(c1ccccc1)C2=O)c1cccs1	0	18*	6	-91	-23	-3	17	9
Cc1ccc(C(=O)NC2CCCCN(Cc3ccc(Cl)cc3)C2=O)c(C)c1 (stereo unspecified)	0	·	·	·	·	·	·	·
CN(C)C(CNC(=O)CSC(=S)N1CCCC1)c1ccccc1 (stereo unspecified)	6	195*	1	i	-5	-3	183*	-4
Cc1ccc2nc(N(CCCN(C)C)C(=O)c3ccc(S(=O)(=O)N4CCc5ccccc5C4)cc3)sc2c1	-14	130*	5	i	-19	-7	44*	4
COc1ccc(-c2noc(C3CCCN(C(=O)NC4CCC(C)CC4)C3)n2)cc1 (stereo unspecified)	2	·	·	·	·	·	·	·
COc1ccc(C2Nc3ccccc3C(=O)N2Cc2ccco2)cc1COc1ccc(F)cc1 (stereo unspecified)	-5	38*	0	-205	-20	-4	26*	-1
CC(=O)Nc1ccc(/C=N/NC(=O)CNS(=O)(=O)c2ccccc2)cc1	8	-1	1	4	-2	4	·	·
Cc1ccc(S(=O)(=O)N2CCC(=O)CC2c2ccccc2)cc1 (stereo unspecified)	-3	-2	-5	8	17	-3	·	·
COC(=O)[C@]12C[C@H](CC(=O)NCc3cccs3)C(=O)N(Cc3cccc4ccccc34)C1=C[C@H](C1CCCC1)O[C@@H]2C	-20	·	·	·	·	·	·	·
COC(=O)C(Cc1cccc(C)n1)(c1ccccc1)c1ccccc1	7	113*	0	i	0	0	153*	2
O=c1[nH]c2ccc(Cl)cc2c(-c2ccccc2)c1N1CCOCC1	-5	-1	2	3	-7	4	·	·
CCOC(=O)C1=C(C)N(Cc2ccccc2)C(=O)NC1c1ccccc1OS(=O)(=O)c1ccccc1[N+](=O)[O-] (stereo unspecified)	-12	65*	-2	-380	6	4	1	-4
CC(=O)C1=C(c2ccc(Br)cc2)C(=O)c2ccccc2C1=O	2	33*	11	-178	-28	6	26*	11
Cc1cccc(CC(Cc2nc3ccccc3[nH]2)c2nc3ccccc3[nH]2)c1 (stereo unspecified)	-36	18*	-5	-109	12	4	2	-4
